Results on 40 compounds are retold here after PubChem BioAssay (NCI).

Structures are written as SMILES. The panel holds about 79,000 compounds, 15% with a hit somewhere; the sample as a whole holds those more often. Calls of active or inactive are those of the source. Cut-off read from the data, not from the text of the source: active = growth inhibition above about 70%; inactive = the rest.

One assay can be described thus: NCI Yeast Anticancer Drug Screen. Data for the mec2-1 strain (AID 157). Conditions: S. cerevisiae mec2-1 strain, at 50.0 µM, stronger effect = higher value. The procedure, abridged:
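Strain: mec2-1 (DNA repair/cell cycle alteration). Compound exposure, then growth measured; inhibition expressed relative to vehicle.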
In the case of `NC(Cc1c(F)c(F)c(F)c(F)c1F)C(=O)O` (stereo not drawn), the growth inhibition was 2.95% (inactive). Take `ClC1C2c3ccccc3C1C1C2C2(c3ccccc3)OC1(c1ccccc1)c1ccccc12` (stereo not drawn): the growth inhibition is 1.65% (inactive).

`COc1ccc(CCNC(=O)CCc2ccccc2CO)cc1OC`: the growth inhibition was 13.9% (inactive).

As for `Cc1cccc(NC(=O)Nc2cccc(Cl)c2Cl)n1`, the growth inhibition is 13.7% (inactive). In the case of `CCCCCC1CC[N-]CC1.CCCCCC1CC[N-]CC1.N#C[S-].N#C[S-].[Cu]`, the growth inhibition was 12.7% (inactive). On the same count and under the same terms, to `CCOC(=O)C(C)(C)OC(C)=O` belongs 21.4% (inactive).

Consider `Cc1nc(C(N)=O)c(=O)[nH]c1C`, for which the growth inhibition was 2.3% (inactive). Regarding `C(=Nc1cccc2ccccc12)Nc1cccc2ccccc12`, the growth inhibition was -38.7% (inactive). As for `Cc1cc2c(cc1C)C(C)(C)c1c(nc(N)[nH]c1=O)N2C`, the growth inhibition is -1.1% (inactive). With `COC(=O)C1CC(=O)c2cc(OC)ccc2C1` (stereo not drawn), the growth inhibition is 2.8% (inactive). `CC[N+](C)(CC)c1cccc(OC(=O)N2CCCCC2)c1`: the growth inhibition was 3.45% (inactive). For the compound `Cc1cc(N(CCC#N)CCC#N)ccc1N=Nc1ccc(C(=O)O)cc1`, the growth inhibition is -34.6% (inactive). As to `CCOC(=O)c1ccnc(F)c1`, the growth inhibition was -15.7% (inactive). Regarding `Oc1ccccc1C=NCCCN=Cc1ccccc1O`, the growth inhibition is 0.25% (inactive). Turning to `CS(=O)(=O)Nc1cccc(C(=O)NN)c1`, the growth inhibition is -16.2% (inactive). The same measure, in the same setting: the figure for `CCCCCCCCn1c(C)nc2c(cnn2C)c1=O` is -19.2% (inactive); for `N=c1sc(N2CCOCC2)nn1CC(=O)c1ccccc1` it is -20.9% (inactive). Consider `O=S(=O)(c1cnccc1N1CCN(CCO)CC1)N1CCCC1`, for which the growth inhibition is -11.2% (inactive).

With `CCOC(=O)CCC(NC(=O)c1ccc(N=Cc2nc3ccccc3nc2-c2ccccc2)cc1)C(=O)OCC` (stereo not drawn), the growth inhibition was 0.95% (inactive). `NCS(=O)(=O)O`: the growth inhibition was -23.1% (inactive). As to `N#C/C(C(=O)Nc1ccccc1)=C(/N)N1CCCC1`, the growth inhibition was -15.7% (inactive).

Consider `CCCNS(C)(=O)=O`, for which the growth inhibition is 1.2% (inactive). Turning to `Oc1ccc(-c2csc(NNC3=NC/C(=C/c4ccc5c(c4)OCO5)S3)n2)cc1O`, the growth inhibition is -16.9% (inactive).

A further assay can be described thus: NCI Yeast Anticancer Drug Screen. Data for the sgs1 mgt1 strain (AID 161).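 Note: 0% = growth of cultures given vehicle only.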 Particulars: S. cerevisiae sgs1 mgt1 strain, at 50.0 µM, stronger effect = higher value. The procedure, abridged: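 Genetically altered yeast, compound exposure, growth inhibition relative to vehicle.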
With `NC(=O)c1[nH]c(/N=N/c2nc[nH]c2C(N)=O)nc1N`, the growth inhibition was 9.95% (inactive). Consider `Oc1ccc(Cl)c(O)c1`, for which the growth inhibition was -3.65% (inactive).

Regarding `Cn1c(=O)c2[nH]c(NCc3ccccc3)nc2n(C)c1=O`, the growth inhibition was 0.7% (inactive).

With `CCOC(=O)C1=C(C)NC(C)=C(C(=O)OCC)C1C`, the growth inhibition is 4.5% (inactive).

For the compound `COc1cccc(N(CN2C(=O)CCC2OC)C(C)=O)c1` (stereo not drawn), the growth inhibition was 12.9% (inactive). In the case of `O=C(Nc1ccc(Cl)c(Cl)c1)Oc1ccc(Cl)cc1C(=O)Nc1ccccc1`, the growth inhibition is 29.1% (inactive). `CCCCCc1[nH]c(=O)[nH]c(=O)c1S(=O)(=O)N1CCCCC1`: the growth inhibition was 18.7% (inactive).

Turning to `CC(=O)N(CN1C(=O)CCC1C(=O)O)c1ccccc1` (stereo not drawn), the growth inhibition is -8.5% (inactive). Consider `NC(CCOCCP(=O)(O)CCC1C=CC=CC1)C(=O)O` (stereo not drawn), for which the growth inhibition was -29.1% (inactive). As to `Nc1ccc([N+](=O)[O-])c2ccccc12`, the growth inhibition is 12.7% (inactive). As for `Cc1ccc(C(=O)/C=C/c2ccco2)cc1`, the growth inhibition was 46% (inactive).

Turning to `C=CCNC(=O)NCCCC(NC(C)=O)C(=O)NCc1ccccc1` (stereo not drawn), the growth inhibition was -14.7% (inactive). Regarding `O=c1c2cnc3cc(Cl)ccc3c2[nH]n1-c1ccc(Cl)cc1`, the growth inhibition is 1.85% (inactive). Turning to `COc1ccc(-c2cc(C)n(C3OC(CO)C(O)C(O)C3O)c(=S)c2C#N)cc1` (stereo not drawn), the growth inhibition is -9.05% (inactive). As to `CC(=O)OC1CCC2(C)C3CCC4(C)C(C(C)CCCC(C)C)CCC4C3CC(=O)C23CC13` (stereo not drawn), the growth inhibition is 13.2% (inactive). In the case of `CCCOc1nc(N)c2cnn(C3CCCCO3)c2n1` (stereo not drawn), the growth inhibition is 8.05% (inactive). With `CC(=O)O[C@@H]1[C@@H](C)[C@]2(CC(c3ccoc3)OC2O)C2CCC3O[C@]3(C)[C@]2(C)[C@@H]1OC(C)=O` (stereo partly drawn), the growth inhibition was -42.6% (inactive).

`NC(Cc1c(F)c(F)c(F)c(F)c1F)C(=O)O` (stereo not drawn): the growth inhibition is 11.2% (inactive). `ClC1C2c3ccccc3C1C1C2C2(c3ccccc3)OC1(c1ccccc1)c1ccccc12` (stereo not drawn): the growth inhibition was -3.2% (inactive). Consider `COc1ccc(CCNC(=O)CCc2ccccc2CO)cc1OC`, for which the growth inhibition is -36.9% (inactive). `Cc1cccc(NC(=O)Nc2cccc(Cl)c2Cl)n1`: the growth inhibition was 13.6% (inactive). The same measure, in the same setting: to `CCCCCC1CC[N-]CC1.CCCCCC1CC[N-]CC1.N#C[S-].N#C[S-].[Cu]` belongs 5% (inactive); to `CCOC(=O)C(C)(C)OC(C)=O`, 19.6% (inactive). Regarding `Cc1nc(C(N)=O)c(=O)[nH]c1C`, the growth inhibition was 8% (inactive). `C(=Nc1cccc2ccccc12)Nc1cccc2ccccc12`: the growth inhibition was -5.8% (inactive). On to `Cc1cc2c(cc1C)C(C)(C)c1c(nc(N)[nH]c1=O)N2C`, for which the growth inhibition is 20.5% (inactive).

As for `COC(=O)C1CC(=O)c2cc(OC)ccc2C1` (stereo not drawn), the growth inhibition was -7.7% (inactive). Same read-out and setting: the figure for `CC[N+](C)(CC)c1cccc(OC(=O)N2CCCCC2)c1` is 16.4% (inactive); for `Cc1cc(N(CCC#N)CCC#N)ccc1N=Nc1ccc(C(=O)O)cc1` it is -13.7% (inactive). `CCOC(=O)c1ccnc(F)c1`: the growth inhibition was -6.15% (inactive). As to `Oc1ccccc1C=NCCCN=Cc1ccccc1O`, the growth inhibition is 36.5% (inactive). The same measure, in the same setting: the figure for `CS(=O)(=O)Nc1cccc(C(=O)NN)c1` is -3.4% (inactive); for `CCCCCCCCn1c(C)nc2c(cnn2C)c1=O` it is -6.15% (inactive). For the compound `N=c1sc(N2CCOCC2)nn1CC(=O)c1ccccc1`, the growth inhibition is -18.2% (inactive). In the case of `O=S(=O)(c1cnccc1N1CCN(CCO)CC1)N1CCCC1`, the growth inhibition was 8.5% (inactive).

Regarding `CCOC(=O)CCC(NC(=O)c1ccc(N=Cc2nc3ccccc3nc2-c2ccccc2)cc1)C(=O)OCC` (stereo not drawn), the growth inhibition is 6.8% (inactive). With `NCS(=O)(=O)O`, the growth inhibition was -18.9% (inactive).

On to `N#C/C(C(=O)Nc1ccccc1)=C(/N)N1CCCC1`, for which the growth inhibition is 1.85% (inactive). For the compound `CCCNS(C)(=O)=O`, the growth inhibition was 10.2% (inactive). `Oc1ccc(-c2csc(NNC3=NC/C(=C/c4ccc5c(c4)OCO5)S3)n2)cc1O`: the growth inhibition is 40.4% (inactive).
